Results from PubChem BioAssay (NCATS).
Results filed as inconclusive are left out. The source made the active and inactive calls. Unless noted, the call rests on the fitted dose curve; in most records, active means well fitted activation curve with a large enough effect; inconclusive means small, poorly fitted or top-dose-only effect; inactive means flat fitted curve, though single readings scatter.

Test system: not listed separately
Experiment: Validation screen for small molecules that induce DNA re-replication in SW480 colon adenocarcinoma cells (AID 504364)
Details: DNA re-replication phenotype (high-content imaging); series mostly up to 46.1 µM
How it was run: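 250 cells/well; compound pinned in; 48 hr, 37 C, 5% CO2; Hoechst added, 40 min; nuclear fluorescence imaged, 405 ex / 500-530 em; re-replication scored as increase in high-intensity nuclei.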

| SMILES | outcome |
| --- | --- |
| CC(C)[N+](C)(CCOC(=O)C1c2ccccc2Oc2ccccc21)C(C)C | inactive |
| CC1=NS(=O)(=O)c2cc(Cl)ccc2N1 | inactive |
| O=C(O)CN(CCOCCOCCN(CC(=O)O)CC(=O)O)CC(=O)O | inactive |
| C[N+](C)(C)CCOC(=O)CCC(=O)OCC[N+](C)(C)C | inactive |
| CCCN(CCC)CCc1cccc2c1CC(=O)N2 | inactive |
| Cc1nc2ccccn2c(=O)c1CCN1CCC(C(=O)c2ccc(F)cc2)CC1 | inactive |
| O=C(CCNNC(=O)c1ccncc1)NCc1ccccc1 | inactive |
| COCCc1ccc(OCC(O)CNC(C)C)cc1 (stereo not given) | inactive |
| c1ccc2c(c1)CCCC2C1=NCCN1 (stereo not given) | inactive |
| CCn1ccnc1CC1COc2ccccc2O1 (stereo not given) | inactive |
| Cc1ccc(S(=O)(=O)NC(=O)NN2CCCCCC2)cc1 | inactive |
| C[n+]1cc2c3c(ccc2c2ccc4cc5c(cc4c21)OCO5)OCO3 | inactive |
| Cc1nc2sccn2c(=O)c1CCN1CCC(=C(c2ccc(F)cc2)c2ccc(F)cc2)CC1 | inactive |

Biological target: Peptidyl-prolyl cis-trans isomerase NIMA-interacting 1 (Homo sapiens) (UniProt Q13526)
Experiment: qHTS Validation Assay to Find Inhibitors of Pin1 (AID 504536; active means well fitted inhibition curve with a large enough effect in the polarisation, with a control signal flat, not every such curve was filed as active; the % refers to the polarisation)
Details: Pin1 fluorescence polarization peptide binding assay; series mostly up to 57.5 µM
How it was run: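 Fluorescence polarization competition: compounds (titration) displace HiFluor-488-labeled Pin1-1b peptide from Pin1 (0.3 uM final) in pH 7.5 HEPES buffer with DTT, 10 min at room temperature; %Activity normalized to no-enzyme wells, curves fitted.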

Chain of Peptidyl-prolyl cis-trans isomerase NIMA-interacting 1 (Homo sapiens) (Q13526 whole entry, looked up): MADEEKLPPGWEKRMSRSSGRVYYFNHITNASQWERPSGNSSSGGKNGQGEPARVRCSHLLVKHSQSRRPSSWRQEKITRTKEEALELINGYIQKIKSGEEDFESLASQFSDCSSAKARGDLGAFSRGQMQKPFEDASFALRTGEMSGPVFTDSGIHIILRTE

| SMILES | outcome |
| --- | --- |
| CC(C)[N+](C)(CCOC(=O)C1c2ccccc2Oc2ccccc21)C(C)C | inactive |
| CC1=NS(=O)(=O)c2cc(Cl)ccc2N1 | inactive |
| NC1=NCC2c3ccccc3Cc3ccccc3N12 (stereo not given) | inactive |
| O=C(O)CN(CCOCCOCCN(CC(=O)O)CC(=O)O)CC(=O)O | inactive |
| CCO/C([O-])=N/c1c[n+](N2CCOCC2)no1 | inactive |
| CNCCC(Oc1ccccc1OC)c1ccccc1 (stereo not given) | inactive |
| C[N+](C)(C)CCOC(=O)CCC(=O)OCC[N+](C)(C)C | inactive |
| CCN(CC)CCCN(c1ccccc1)C1Cc2ccccc2C1 | inactive |
| CCCN(CCC)CCc1cccc2c1CC(=O)N2 | inactive |
| CCN1CCC[C@H]1CNC(=O)c1c(O)c(Cl)cc(Cl)c1OC | inactive |
| CC(C)COCC(CN(Cc1ccccc1)c1ccccc1)N1CCCC1 (stereo not given) | inactive |
| CC(C)(Oc1ccc(CCNC(=O)c2ccc(Cl)cc2)cc1)C(=O)O | inactive |
| CN1C(=O)CC[C@H]1c1cccnc1 | inactive |
| Cc1nc2ccccn2c(=O)c1CCN1CCC(C(=O)c2ccc(F)cc2)CC1 | inactive |
| NC(=O)c1cn(Cc2c(F)cccc2F)nn1 | inactive |
| CCCCCCCC/C=C\CCCCCCCC(=O)NCc1ccc(O)c(OC)c1 | inactive |

| SMILES | outcome |
| --- | --- |
| CN(C(=O)CCCOc1ccc2[nH]c(=O)ccc2c1)C1CCCCC1 | inactive |
| CSc1ccc(C(=O)c2[nH]c(=O)[nH]c2C)cc1 | inactive |
| C[C@]12CC[C@@H]3c4ccc(O)cc4C[C@@H](CCCCCCCCCS(=O)CCCC(F)(F)C(F)(F)F)[C@H]3[C@@H]1CC[C@@H]2O (stereo not given in full) | inactive |
| CC(=O)[C@@]1(O)CC[C@H]2[C@@H]3CCC4=CC(=O)CC[C@]4(C)[C@H]3CC[C@@]21C | inactive |
| CCCCCN(CCCCC)C(=O)C(CCC(=O)O)NC(=O)c1ccc(Cl)c(Cl)c1 (stereo not given) | inactive |
| O=C(CCNNC(=O)c1ccncc1)NCc1ccccc1 | inactive |
| COCCc1ccc(OCC(O)CNC(C)C)cc1 (stereo not given) | inactive |
| c1ccc2c(c1)CCCC2C1=NCCN1 (stereo not given) | inactive |
| Cc1cccc(C)c1NC(=O)C(C)N (stereo not given) | inactive |
| OC(CCN1CCCCC1)(c1ccccc1)C1CCCCC1 (stereo not given) | inactive |
| CCn1ccnc1CC1COc2ccccc2O1 (stereo not given) | inactive |
| CCCN(CCC)C(=O)C(CCC(=O)O)NC(=O)c1ccccc1 (stereo not given) | inactive |
| Cc1ccc(S(=O)(=O)NC(=O)NN2CCCCCC2)cc1 | inactive |
| CCc1cccc(N(C)C(N)=Nc2cccc3ccccc23)c1 | inactive |
| C[n+]1cc2c3c(ccc2c2ccc4cc5c(cc4c21)OCO5)OCO3 | inactive |
| Cc1nc2sccn2c(=O)c1CCN1CCC(=C(c2ccc(F)cc2)c2ccc(F)cc2)CC1 | inactive |
